Compound activity: PubChem, National Center for Advancing Translational Sciences (NCATS)
An excerpt weighted towards active compounds, which were near 19% of everything screened.
IL1B secr inh = inflammasome signaling inhibition, IL-1 beta readout. activity change, % at 57.5 µM. THP-1 LPS/ATP IL-1B secretion, AlphaLISA, 16 h; stronger effect = lower value. 360,000 tested, 4.7% active; in the data active = activity change below about -50%; inconclusive = mostly about -30% to -49%
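THP-1 cells pretreated 1 hr with compounds (up to 57.5 uM final), then stimulated with LPS (250 ng/mL final) plus ATP (1.25 mM final); secreted IL-1B measured by AlphaLISA after 16 hr, decreased signal indicating inhibition.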
DT40 TDP1 no CPT = qHTS for Inhibitors of human tyrosyl-DNA phosphodiesterase 1 (TDP1): qHTS in cells in absence of CPT; DT40 Tdp1-/- hTDP1 cells, no CPT, ATP luminescence, 48 h; 420,000 tested, 15% active; Potency, µM (top dose mostly 46.2 µM), hits mostly inhibitors; AID 686978, 2013; note: nearly all actives have a fitted effect of over 55% in size
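Stably hTDP1-transfected Tdp1-null chicken DT40 cells were treated with library compounds minus camptothecin and grown for at least 48 hr at 37 °C, after which cellular ATP was quantified by luminescence.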
TDP1 cell CPT = growth inhibition of DT40 Tdp1-/-;hTDP1 cells with camptothecin (screen for TDP1 inhibitors); 420,000 tested, 12% active; Potency, µM (highest dose often 46.2 µM), actives largely listed as inhibitors; chicken DT40 Tdp1-/-;hTDP1 cells + 20 nM CPT, ATP luminescence, 48 h; note: nearly all actives have a fitted effect of over 55% in size
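Chicken DT40 Tdp1-/- cells complemented with human TDP1, 400 cells/well, exposed to compounds plus 20 nM camptothecin for at least 48 h at 37 C; viability read as ATP content by CellTiter-Glo luminescence.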
TGFb inhibitor = blocks TGF-b signaling | HepG2 CAGA-GFP TGF-b/SMAD3 reporter, GFP fluorescence, 18 h; TGF-beta stimulated, 500 pg/mL final | Potency, µM (highest dose often 46.1 µM), most hits filed as inhibitors | 410,000 tested, 1.2% active; note: nearly all actives have a fitted effect of over 65% in size
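HEPG2 CAGA-GFP reporter cells (1000/well, DMEM with 1% FBS) received compounds, then recombinant TGF-beta at 500 pg/mL final for 18 hours at 37 degrees C. Per-cell GFP summed per well was normalised to unstimulated and stimulated DMSO controls before curve fitting.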
TDP1 inh = TDP1 (human) enzyme inhibition | Q9NUW8 | recombinant TDP1, AlphaScreen DNA substrate cleavage | Potency, µM (series often up to 130 µM), usual class: inhibitors | 350,000 tested, 0.28% active | AID 485290; note: nearly all actives have a fitted effect of over 40% in size
Target sequence (Q9NUW8 whole entry, looked up): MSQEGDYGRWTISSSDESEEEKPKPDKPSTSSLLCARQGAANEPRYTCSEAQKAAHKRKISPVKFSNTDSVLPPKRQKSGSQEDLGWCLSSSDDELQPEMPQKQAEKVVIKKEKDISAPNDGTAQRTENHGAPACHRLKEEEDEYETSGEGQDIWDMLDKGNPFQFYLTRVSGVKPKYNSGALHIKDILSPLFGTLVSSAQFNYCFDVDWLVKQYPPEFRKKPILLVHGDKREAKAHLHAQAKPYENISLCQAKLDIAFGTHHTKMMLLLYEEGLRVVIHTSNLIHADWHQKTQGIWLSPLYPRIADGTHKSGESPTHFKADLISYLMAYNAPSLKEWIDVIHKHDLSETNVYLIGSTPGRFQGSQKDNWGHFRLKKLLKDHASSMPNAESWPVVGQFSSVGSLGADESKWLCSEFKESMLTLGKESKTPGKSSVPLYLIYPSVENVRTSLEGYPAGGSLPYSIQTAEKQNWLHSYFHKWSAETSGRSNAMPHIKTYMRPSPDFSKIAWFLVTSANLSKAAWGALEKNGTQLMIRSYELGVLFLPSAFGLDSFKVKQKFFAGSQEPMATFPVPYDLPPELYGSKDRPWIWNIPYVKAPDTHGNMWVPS
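Compounds were preincubated with Tdp1 (1 nM final) for 15 min at room temperature before substrate (15 nM final) started a 5 min reaction; beads (10 ug/ml final) were then added for 10 min before AlphaScreen detection.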
HepG2 tox = counter-screen for TGF-b inhibitors: cytotoxicity in HepG2 cells; 410,000 tested, 0.76% active; HepG2 CAGA-GFP viability, ATP luminescence, 18 h; Potency, µM (titrated, usually from 46.1 µM), most hits filed as cytotoxic; AID 588856
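CellTiter-Glo luminescence gave cytotoxicity after 18 hours at 37 degrees C. The cells were HepG2 CAGA-GFP in 1% FBS DMEM, stimulated with 500 pg/mL TGF-beta after compound addition. %Activity was normalised to no-cell wells (complete cell-killing) and DMSO (no toxicity), and curves were fitted and classified.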
Hits are given with their value; 0 = inactive; ? = inconclusive; - = no result given; [ ] = remark or other dose. Unless noted, calls come from the whole dose curve; as a rule, active = well fitted curve in the direction sought with a large enough effect; inconclusive = small, poorly fitted or top-dose-only effect, or another doubt; inactive = no such curve, though single readings can be large; an effect the other way counts as inactive or inconclusive.

SMILES	IL1B secr inh	DT40 TDP1 no CPT	TDP1 cell CPT	TGFb inhibitor	TDP1 inh	HepG2 tox
Clc1ccc(Cn2ncc3c(N4CCCC4)ncnc32)cc1	?	?	0	0	0	0
COc1ccc(OCCn2c(C)nc3ccccc32)cc1	?	?	?	0	-	0
COc1cccc(NC2=C(NCCO)C(=O)c3ccccc3C2=O)c1	-74	?	?	0	-	0
CCOc1ccc(-c2cc(C(=O)NCc3ccccc3)c3c(-c4ccc(CC)cc4)[nH]nc3n2)cc1	-	?	20.6µM	0	0	0
COC(=O)c1ccccc1NC(=O)c1cnc(Nc2ccc(OC)cc2)c2ccccc12	-	9.2µM	23µM	0	0	0
C/C(=N\NC(=O)c1ccc(N2CCCC2=O)cc1)c1ccccc1	0	0	0	0	0[0.0935 µM]	0
Cc1c(C(=O)Nc2ccc(F)c(F)c2)oc2ccc(S(=O)(=O)N3CCCCC3)cc12	?	?	23.1µM	?	0	0
CCCCN(Cc1ccccc1)S(=O)(=O)c1c(N)n(C)c(=O)n(C)c1=O	0	0	0	0	0	0
O=C(NCC(c1ccco1)N1CCN(c2ccccc2F)CC1)c1ccco1 (stereo not drawn)	0	?	0	0	-	0
O=C(CCc1ccccc1)Nc1nc2c(F)cc(F)cc2s1	0	13µM	?	0	0	0
Cc1ccc(S(=O)(=O)Nc2ccc3c(c2)C(=O)N([C@@H](C)CO)C[C@@H](C)[C@@H](CN(C)C(=O)NC2CCCCC2)OCCCC[C@H](C)O3)cc1	0	0	0	0	-	0
Cc1ccc(/C=N/NC(=O)c2ccc(-c3ccccc3)cc2)o1	0	?	0	0	-	0
COc1ccc(CCC(=O)c2c(O)cc(O[C@@H]3O[C@H](CO)[C@@H](O)[C@H](O)[C@H]3O[C@@H]3O[C@@H](C)[C@H](O)[C@@H](O)[C@H]3O)cc2O)cc1O	-	-	-	-	0	-
CC(C)C[C@H](NC(=O)c1nc[nH]c1C(=O)NC1CCN(C(=O)OC(C)(C)C)CC1)C(=O)OCc1ccccc1	-79	?	?	?	0	13µM
CCN1CCN(C2=C(Cl)C(=O)N(Cc3ccccc3)C2=O)CC1	0	?	23µM	0	0	0
Cc1ccc(C(C)C)c(OCc2ccc(C(=O)Nc3ccc(S(N)(=O)=O)cc3C)o2)c1	-	?	?	?	0	0
COc1ccc(NC(=O)CN(c2ccc(OC)cc2)S(=O)(=O)c2ccc(OC)c(OC)c2)cc1	0	?	0	0	-	0
COc1c(Cl)cc(Cl)cc1CNCCSc1nnnn1C	-	0	0	0	0	0
O=C1/C(=C\c2ccc(O)c(O)c2)C(c2ccccc2)=NN1c1ccccc1	0	21µM	?	?	0	0
O=C(O)C(Cc1cc(I)c(O)c(I)c1)c1ccccc1 (stereo not drawn)	-	?	0	-	0	-
Cc1ccc(CNC(=O)N2CCC(CN3CCC(C)CC3)CC2)cc1	-	0	0	0	0	0
COc1cc(-c2cc3n(C)c(C)c(CCC(=O)NCc4ccccc4)c(=O)n3n2)cc(OC)c1OC	-	0	15µM	0	0	0
Cc1ccc2[nH]c3c(c2c1)CCCC3NCCO (stereo not drawn)	0	?	0	0	-	0
NC(=O)C1CCCN(C(=O)c2ccc(Cl)c(S(=O)(=O)N3CCc4ccccc43)c2)C1 (stereo not drawn)	0	?	?	0	-	0
O=C(Cn1c(=O)n(Cc2nc(-c3ccccc3)no2)c(=O)c2ccccc21)Nc1cccc(Cl)c1	-	?	?	0	0	0
SMILES	IL1B secr inh	DT40 TDP1 no CPT	TDP1 cell CPT	TGFb inhibitor	TDP1 inh	HepG2 tox
CC1CCCCN1S(=O)(=O)c1ccc2c(c1)CCN2C(=O)C1CC1 (stereo not drawn)	0	0	0	0	0	0
Cn1c(=O)c2cc(NC(=S)NCc3ccccc3F)ccc2n1Cc1ccccc1	0	15µM	16µM	0	-	0
CCn1c(NC(=O)c2ccc(COc3ccc(C)cc3[N+](=O)[O-])o2)nc2ccccc21	0	?	16µM	0	0	0
Cn1cnc([N+](=O)[O-])c1Nc1cccc(O)c1	0	0	0	0	0	0
Cc1cccn2c(=O)c(/C=C(\C#N)C(=O)NC3CCS(=O)(=O)C3)c(N3CCC(C(N)=O)CC3)nc12 (stereo not drawn)	0	0	0	0	0	0
COCCNC(=O)CSc1nc(-c2ccc(F)cc2)[nH]c1-c1ccc(Cl)cc1	-	25.9µM	?	?	0	0
CCOc1ccc(CCNC(=O)CCSCc2cccc(Cl)c2)cc1OCC	-	21µM	?	0	0	0
Cc1ccc(NC(=O)CCCc2nnc3n(C)c(=O)c4sccc4n23)cc1F	-	?	?	0	0	0
Cc1ccc2[nH]c(=O)c(CN(C(=O)c3cccc(Cl)c3)C(C)(C)C)cc2c1	-	?	0	0	0	0
O=C(C[n+]1ccc(C(=O)c2ccccc2)cc1)Nc1ccc(C(F)(F)F)cc1	-60	16µM	23µM	0	0	0
O=C(CCCCCBr)N1CCC(CC2CC(c3cccc(Br)c3)=NO2)(C(=O)NCC2CCCCC2)CC1 (stereo not drawn)	?	20.6µM	?	?	-	0
C=CC1=C(C(=O)O)N2C(=O)[C@@H](NC(=O)/C(=N\OCC(=O)O)c3csc(N)n3)[C@@H]2SC1	-	-	-	-	14µM	-
Cc1ccc(Nc2ncnc3onc(C)c23)cc1Cl	-	?	?	0	0	0
Cc1ccccc1CC(=O)Nc1ccon1	0	0	0	0	0	0
CC1(C(=O)N2CCC(CC3CC(c4cccc(Br)c4)=NO3)(C(=O)NCC3CCCCC3)CC2)CC1 (stereo not drawn)	?	18.4µM	18.4µM	?	-	0
O=C(Nc1ccc2oc(-c3cc(Br)ccc3Cl)nc2c1)c1cc2ccccc2o1	-	10µM	16µM	0	0	0
COc1cc(OC)cc(C(=O)N2CCN(Cc3ccccc3C(F)(F)F)CC2)c1	0	?	?	0	-	0
CCC(CC)c1nn2c(=O)cc(COc3ccc(NC(=O)c4ccccc4Cl)cc3)nc2s1	-	2.3µM	?	0	0	0
O=C(O)CN1C(=O)C2(OCCO2)c2cc(Br)ccc21	0	0	0	0	-	0
O=C(O)CNS(=O)(=O)c1ccc2c(c1)CCCC2	0	0	0	0	50.1µM	0
COc1ncc2nc(-c3cn(C)c4ccccc34)c(=O)n(C)c2n1	-	0	0	-	-	-
COCCNC(=O)C1CCCN(Cc2cccc(C(F)(F)F)c2)CC1 (stereo not drawn)	0	0	0	0	-	0
CNC(=O)c1ccc(-c2sc3nc(N4CCOCC4)c4c(c3c2N)CC(C)(C)OC4)o1	0	18.4µM	20.6µM	0	0	0
